The panel holds about 83,000 compounds, 20% with a hit somewhere; the sample as a whole holds those more often.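 The endpoint reported here, percent growth, reads 100 for growth as untreated, 0 for no net growth and -100 for all cells dead.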 Activity calls are given as the source filed them. The calls were made as follows: active = growth percent below 10; inactive = the rest.

This assay relates to SK-OV-3 ovarian. Kind of assay: NCI-60 one-dose screen, 48 h (100 = growth as untreated, 0 = no growth, -100 = all killed). The conditions noted are these: 10 µM unless noted.
Regarding `ClCCN(CCCl)C(c1ccccc1)c1ccc(Cl)cc1` (centres undefined), the growth is 109% (inactive).
The value for `CCCCn1cc(C(=O)/C(C#N)=C/c2cc3ccccc3nc2Cl)c2cc(OC)ccc21` was 94.5% (inactive).
In the case of `CCCCNCCc1ccccn1` it was 119% (inactive); in that of `CC(=O)C1C(=O)N(C)C(=O)N(C)C1=O`, 115% (inactive); in that of `CC1(C)N=C(N)N=C(N)N1c1cccc(C(=O)Nc2cccc(S(=O)(=O)F)c2)c1`, 117% (inactive).
Turning to `C[C@]12CC[C@@H]3C4=C(CC[C@H]3[C@@H]1CC[C@@H]2O)CC(=O)CC4`, the growth was 114% (inactive).
The value for `Oc1ccccc1OB(Oc1ccccc1O)N(CCCl)CCCl` was 112% (inactive).
The value for `NC(Cc1ccc2c(c1)OCO2)c1ccc2c(c1)OCO2` (centres undefined) was 108% (inactive); that for `COc1ccc(-c2ccc(OC)c(OC)c2OC)cc1` was 7.71% (active); that for `CC[C@@]1(C2O[C@@H](C3O[C@@](O)(CC)[C@H](C)C[C@@H]3C)C[C@@H]2C)CC[C@H]([C@]2(C)CCC3(C[C@H](O)[C@@H](C)[C@@H]([C@H](C)[C@@H](OC)[C@H](C)C(=O)O)O3)O2)O1` (some centres undefined) was 23% (inactive).
For `CC1(C)N=C(N)N=C(N)N1c1ccc(CCCCc2ccc(S(=O)(=O)F)cc2)c(Cl)c1`, the growth is 42% (inactive).
In the case of `COc1ccc(C2=NN(c3ccccc3)C(c3sc(N(CCCl)CCCl)nc3Cl)C2)cc1` (centres undefined) it was 75.9% (inactive).
The value for `N#CC1c2ccccc2C=CN1C(=O)c1ccc(N(CCCl)CCCl)cc1` (centres undefined) was 97.3% (inactive); that for `CSc1ccccc1NP1(=O)OCC(C)([N+](=O)[O-])CO1` (centres undefined) was 98.2% (inactive).

For the origin of these results see PubChem BioAssay (NCI).
